For one compound, AC50 results are on record in ChEMBL document CHEMBL1201862, “PubChem BioAssay data set” (2004).

Out of some 300,000 compounds screened, about 3,700 (1.2%) were called active. Another 20% or so got no clear call; they are omitted. The rule behind the calls is not given here. Shown is part of a subset that was picked to be rich in actives.

This experiment has as its system HEK293. Kind of experiment: qHTS for Inhibitors of binding or entry into cells for Lassa Virus. [Related pubchem assays (depositor defined):AID463114, AID540249]. The class given is functional, Homo sapiens. The conditions noted are these: read-out: Potency. Background: In qHTS, concentration-response curves come from the screen itself.
`C[C@@H]1O[C@@H](O[C@H]2C[C@@H](O)[C@]3(CO)[C@H]4[C@H](O)C[C@]5(C)[C@@H]([C@@H]6COC(=O)C6)CC[C@]5(O)[C@@H]4CC[C@]3(O)C2)[C@H](O)[C@H](O)[C@H]1O` [DIHYDROOUABAIN]: the AC50 was 1.58 µM (active).
